The values below come from PubChem BioAssay (Tox21).

Where “and” joins values, the source holds several entries; their conditions need not be identical. Identical values can stand only once. Records with an inconclusive call do not appear. Entries that show only a call come without a potency. More than one record can exist for a structure, and the calls need not agree. Calls of active or inactive are those of the source. The call rests on the fitted dose curve; in most records, active means well fitted curve in the direction sought with a large enough effect in the repeat runs; inconclusive means weak or mixed curves; inactive means no such curve, though single readings can be large; an effect the other way counts as inactive or inconclusive.
Potency means the concentration at half of the fitted maximal effect.

A short description of the first experiment: qHTS RealTime-Glo MT Cell Viability Assay in HEK293 cells - 24 hour (AID 1224886). Further: nearly all actives have a fitted effect of over 50% in size. On activity change, negative = cytotoxicity: top concentration of the series differs between compounds. As to conditions: RealTime-Glo luminescence; series mostly up to 76.8 µM; activity change, negative = cytotoxicity: at the top concentration. The essentials: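 Nonlytic real-time viability readout: viable cells convert prosubstrate to NanoLuc substrate, giving luminescence proportional to live cell number. HEK293, 600 cells/well, compound added after 5 h, continuous culture at 37 C.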
On the technique in general: qHTS replaces the single test concentration by a dilution series.
As to `CC1=CCC(C(C)(C)O)CC1` (stereo not given), the Potency entry is “inactive”.
In the case of `Nc1ncn([C@@H]2O[C@H](CO)[C@@H](O)[C@H]2O)c(=O)n1`, the “activity change, negative = cytotoxicity” value was -6.6% [at 35.3 µM] (inactive).
Consider `CCOC(=O)C(C#N)=C(c1ccccc1)c1ccccc1`, for which the Potency result is “inactive”.
With `CCC(C)(O)CCCC(C)C` (stereo not given), the Potency entry is “inactive”.
As to `CCCCNS(=O)(=O)c1ccccc1`, the Potency result was “inactive and 6.16 µM (active)”.
Same read-out and setting: in the case of `CC(C)CC(C)(O)C#CC(C)(O)CC(C)C` (stereo not given) it was “inactive”; in that of `c1ccc2c(c1)c1cccc3ccc4cccc2c4c31`, “inactive and 19.5 µM (active)”.
Still for that read-out and setting: in the case of `O=C(/C=C/c1ccccc1)OCc1ccccc1` it was “inactive”.
Same read-out and setting: to `CC(C)(C)NC(=O)[C@H]1CC[C@H]2[C@@H]3CC[C@H]4NC(=O)C=C[C@]4(C)[C@H]3CC[C@]12C` belongs “inactive”; to `CCCc1c(OCCCCc2nn[nH]n2)ccc(C(C)=O)c1O`, “inactive”; to `COc1ccc(OC)c(C(O)CNC(=O)CN)c1` (stereo not given), “inactive”.
For `COC(=O)Nc1nc2ccc(S(=O)c3ccccc3)cc2[nH]1` (stereo not given), the Potency is 952 nM (active).
On to `Cc1ncc[nH]1`, for which the Potency entry was “inactive”.
For the compound `Cc1ccc(C(=O)c2cc(O)c(O)c([N+](=O)[O-])c2)cc1`, the “activity change, negative = cytotoxicity” value was -13.2% [at 35.3 µM] (inactive).
For the compound `CN1C(C(=O)Nc2ccccn2)=C(O)c2ccccc2S1(=O)=O`, the Potency entry is “inactive”.
For `Cc1c(OCC(F)(F)F)ccnc1CS(=O)c1nc2ccccc2[nH]1` (stereo not given), the Potency was 19.5 µM (active) and 19 µM (active).
The same measure, in the same setting: to `Nc1ccc(Nc2ccccc2)cc1` belongs 48500 nM (active).
For the compound `CC(C)OC=O`, the Potency entry is “inactive”.
For the compound `OC(CCl)CCl`, the Potency result is “inactive”.
Still for that read-out and setting: in the case of `CC(C)OB(OC(C)C)OC(C)C` it was “inactive”; in that of `C[Si](C)(C)O[Si](C)(C)C`, “inactive”.
Still for that read-out and setting: to `NNc1ccc(C(=O)O)cc1` belongs “inactive”.
Take `O=C(OCc1ccccc1)c1ccccc1O`: the Potency result is “inactive”.
With `NC=O`, the Potency result was “inactive”.
For the compound `Cc1cc2nc3c(=O)[nH]c(=O)nc-3n(C[C@H](O)[C@H](O)[C@H](O)CO)c2cc1C`, the Potency result was “inactive”.
As to `Nc1ncnc2nc[nH]c12`, the Potency result is “inactive”.
As for `CC(CCC(=O)O)(c1ccc(O)cc1)c1ccc(O)cc1`, the Potency result was “inactive”.
Still for that read-out and setting: to `C=C(C)C1CC=C(C)CC1` (stereo not given) belongs “inactive”.
For `Cc1[nH]c(=O)c(C#N)cc1-c1ccncc1`, the “activity change, negative = cytotoxicity” value was -7.15% [at 35.3 µM] (inactive).
As to `O=C(c1ccccc1)c1ccc(O)cc1O`, the Potency entry is “inactive”.
`CCCCCCCCCC(=O)OC`: the Potency result is “inactive”.
For the compound `c1ccc(Nc2ccccc2)cc1`, the Potency is 17.4 µM (active) and inactive.
The same measure, in the same setting: to `CCCC(=O)O` belongs “inactive”; to `O=[N+]([O-])c1ccc2c(c1)Cc1ccccc1-2`, “inactive”.

The next experiment can be described thus: qHTS RealTime-Glo MT Cell Viability Assay in HEK293 cells - 8 hour (AID 1224887). Further: nearly all actives have a fitted effect of over 50% in size. On activity change, negative = cytotoxicity: top concentration of the series differs between compounds. As to conditions: RealTime-Glo luminescence; series mostly up to 76.8 µM; activity change, negative = cytotoxicity: at the top concentration. The essentials: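 Nonlytic bioluminescent viability monitoring. HEK293 at 600 cells/well with reagent; 5 h settle; compound transfer by pintool; plates held at 37 C and read at set time points.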
Turning to `Nc1ncn([C@@H]2O[C@H](CO)[C@@H](O)[C@H]2O)c(=O)n1`, the Potency entry is “inactive”.
Same read-out and setting: to `CCOC(=O)C(C#N)=C(c1ccccc1)c1ccccc1` belongs “inactive”; to `CCC(C)(O)CCCC(C)C` (stereo not given), “inactive”.
Turning to `CCCCNS(=O)(=O)c1ccccc1`, the “activity change, negative = cytotoxicity” value is 0.453% (inactive).
On to `CC(C)CC(C)(O)C#CC(C)(O)CC(C)C` (stereo not given), for which the “activity change, negative = cytotoxicity” value was -13.8% (inactive).
Regarding `c1ccc2c(c1)c1cccc3ccc4cccc2c4c31`, the Potency entry was “inactive”.
For `CC(C)(C)NC(=O)[C@H]1CC[C@H]2[C@@H]3CC[C@H]4NC(=O)C=C[C@]4(C)[C@H]3CC[C@]12C`, the Potency entry is “inactive”.
On the same count and under the same terms, to `CCCc1c(OCCCCc2nn[nH]n2)ccc(C(C)=O)c1O` belongs “inactive”; to `CCCCCCCCCCCO`, “inactive”.
For `COc1ccc(OC)c(C(O)CNC(=O)CN)c1` (stereo not given), the Potency entry is “inactive”.
`Cc1ccc(C(=O)c2cc(O)c(O)c([N+](=O)[O-])c2)cc1`: the Potency result is “inactive”.
As to `CN1C(C(=O)Nc2ccccn2)=C(O)c2ccccc2S1(=O)=O`, the Potency entry was “inactive”.
Turning to `Cc1c(OCC(F)(F)F)ccnc1CS(=O)c1nc2ccccc2[nH]1` (stereo not given), the Potency was 21.9 µM (active) and 23.9 µM (active).
Regarding `Nc1ccc(Nc2ccccc2)cc1`, the Potency was 21.6 µM (active) and 21.9 µM (active).
As to `COc1cc([C@@H]2c3cc4c(cc3[C@H](O)[C@H]3COC(=O)[C@H]23)OCO4)cc(OC)c1OC`, the Potency entry is “inactive”.
Regarding `OC(CCl)CCl`, the Potency entry was “inactive”.
Turning to `CC(C)OB(OC(C)C)OC(C)C`, the Potency result is “inactive”.
Turning to `C[Si](C)(C)O[Si](C)(C)C`, the Potency result was “inactive”.
On the same count and under the same terms, in the case of `c1cc(-c2ccncc2)ccn1` it was “inactive”; in that of `NNc1ccc(C(=O)O)cc1`, “inactive”; in that of `Nc1ncnc2nc[nH]c12`, “inactive”.
As to `Cc1[nH]c(=O)c(C#N)cc1-c1ccncc1`, the Potency entry is “inactive”.
Still for that read-out and setting: to `O=C(c1ccccc1)c1ccc(O)cc1O` belongs “inactive”; to `CCCCCCCCCC(=O)OC`, “inactive”.
Still for that read-out and setting: to `Cc1cccc(C(=O)O)c1` belongs “inactive”.
Take `O=[N+]([O-])c1ccc2c(c1)Cc1ccccc1-2`: the Potency result is “inactive”.
With `OCCO`, the Potency entry is “inactive”.

Another experiment can be described thus: A CellTox Green Cytotoxicity Assay to monitor cytotoxicity in HEK293 cells - 16 hour (AID 1224888). Further: nearly all actives have a fitted effect of over 35% in size. The note with it: CellTox Green fluorescence; series mostly up to 76.8 µM; activity change: at the top concentration. The essentials:
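Cytotoxicity was tracked continuously in HEK293 cells by a DNA-binding dye excluded from viable cells. Compounds were transferred in DMSO 5 h after seeding; fluorescence was recorded at intervals up to 40 h.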
`CC1=CCC(C(C)(C)O)CC1` (stereo not given): the “activity change” value is -0.893% (inactive).
On to `Nc1ncn([C@@H]2O[C@H](CO)[C@@H](O)[C@H]2O)c(=O)n1`, for which the Potency result was “inactive”.
On to `CCOC(=O)C(C#N)=C(c1ccccc1)c1ccccc1`, for which the Potency result was “inactive”.
Turning to `CCC(C)(O)CCCC(C)C` (stereo not given), the Potency entry was “inactive”.
In the case of `CCCCNS(=O)(=O)c1ccccc1`, the Potency result is “inactive”.
Consider `CC(C)CC(C)(O)C#CC(C)(O)CC(C)C` (stereo not given), for which the Potency result was “inactive”.
Same read-out and setting: in the case of `c1ccc2c(c1)c1cccc3ccc4cccc2c4c31` it was “inactive”; in that of `O=C(/C=C/c1ccccc1)OCc1ccccc1`, “inactive”; in that of `CC(C)(C)NC(=O)[C@H]1CC[C@H]2[C@@H]3CC[C@H]4NC(=O)C=C[C@]4(C)[C@H]3CC[C@]12C`, “inactive”.
In the case of `CCCc1c(OCCCCc2nn[nH]n2)ccc(C(C)=O)c1O`, the “activity change” value was -8.21% (inactive).
For `CCCCCCCCCCCO`, the Potency entry is “inactive”.
For the compound `COc1ccc(OC)c(C(O)CNC(=O)CN)c1` (stereo not given), the Potency result was “inactive”.
Same read-out and setting: to `COC(=O)Nc1nc2ccc(S(=O)c3ccccc3)cc2[nH]1` (stereo not given) belongs “inactive”.
For `Cc1ncc[nH]1`, the Potency entry was “inactive”.
Consider `Cc1ccc(C(=O)c2cc(O)c(O)c([N+](=O)[O-])c2)cc1`, for which the “activity change” value is 1.76% (inactive).
`CN1C(C(=O)Nc2ccccn2)=C(O)c2ccccc2S1(=O)=O`: the Potency result is “inactive”.
Take `Cc1c(OCC(F)(F)F)ccnc1CS(=O)c1nc2ccccc2[nH]1` (stereo not given): the Potency result was “inactive”.
Regarding `Nc1ccc(Nc2ccccc2)cc1`, the Potency result is “inactive”.
In the case of `COc1cc([C@@H]2c3cc4c(cc3[C@H](O)[C@H]3COC(=O)[C@H]23)OCO4)cc(OC)c1OC`, the Potency entry is “inactive”.
Take `CC(C)OC=O`: the Potency result was “inactive”.
Consider `OC(CCl)CCl`, for which the Potency result was “inactive”.
Turning to `CC(C)OB(OC(C)C)OC(C)C`, the Potency entry is “inactive”.
As to `C[Si](C)(C)O[Si](C)(C)C`, the Potency result is “inactive”.
Regarding `c1cc(-c2ccncc2)ccn1`, the Potency entry is “inactive”.
As to `NNc1ccc(C(=O)O)cc1`, the Potency entry was “inactive”.
`O=C(OCc1ccccc1)c1ccccc1O`: the Potency entry is “inactive”.
Regarding `NC=O`, the “activity change” value was -7.24% (inactive).
With `Cc1cc2nc3c(=O)[nH]c(=O)nc-3n(C[C@H](O)[C@H](O)[C@H](O)CO)c2cc1C`, the Potency was 43.2 µM (active) and 40.5 µM (active) and 11.7 µM (active).
For `Nc1ncnc2nc[nH]c12`, the Potency entry was “inactive”.
The same measure, in the same setting: to `CC(CCC(=O)O)(c1ccc(O)cc1)c1ccc(O)cc1` belongs “inactive”; to `C=C(C)C1CC=C(C)CC1` (stereo not given), “inactive”; to `Cc1[nH]c(=O)c(C#N)cc1-c1ccncc1`, “inactive”.
For the compound `O=C(c1ccccc1)c1ccc(O)cc1O`, the Potency entry is “inactive”.
`CCCCCCCCCC(=O)OC`: the Potency result is “inactive”.
Consider `Cc1cccc(C(=O)O)c1`, for which the Potency result was “inactive”.
As to `c1ccc(Nc2ccccc2)cc1`, the “activity change” value was 1.91% (inactive).
With `CCCC(=O)O`, the Potency entry was “inactive”.
In the case of `O=[N+]([O-])c1ccc2c(c1)Cc1ccccc1-2`, the Potency result was “inactive”.
For `OCCO`, the “activity change” value is -20.8% (inactive).
